# Results published in PubChem BioAssay.
# Several values for one entry are separate records, joined by “and”; a condition that tells them apart may be missing. Equal values may be shown once. Records with an inconclusive call do not appear. Activity calls are given as the source filed them.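 Rule for the calls, unless noted: active = compounds whose cell count with miR-34 switched on is under 0.7 times the count with it off; inactive = the rest.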
# Columns and labels:
# [1] = viability loss with induced miR-34 in A549 – imaging, A549 dox-inducible miR-34, nuclei and caspase counts, primary screen (AID 1347080); details: A549 miR-34 inducible, Hoechst nuclei count, 48 h
# [2] = galactose survival enhancers in mitochondrial complex I cybrids – cell-based, galactose medium, ATP luminescence, primary screen (AID 1645843;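 active = z-score of at least 1.8 in each of two replicates, scored against plate mean and spread of sample wells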;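 note: positive z means more ATP and so rescue of galactose-driven cybrid death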); details: complex I mutant cybrid cells, 72 h, stronger effect = higher value
# [3] = compounds altering viability of human ES cells (AID 493140; call rule not given here;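 note: cells exposed to compounds for four days before counting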); details: human embryonic stem cell survival screen; stronger effect = higher value
# [4] = P. berghei load reduction in hepatocytes – cell-based, HepG2, luciferase luminescence, HepG2 viability, primary screen (AID 624349; in the data active = parasite load remaining mostly below about 12%, no sharp cut-off; inactive = mostly above about 10%;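 note: 100% = mean of DMSO negative control wells on the same plate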); details: P. berghei liver stage in HepG2, luciferase luminescence, concentration not given here; parasite load remaining: stronger effect = lower value; viability: measured here: HepG2 viability without parasites
# [5] = target: ATP-dependent translocase ABCB1 (Homo sapiens) (UniProt P08183); experiment: P-glycoprotein substrate transport blockade – cell-based (AID 377; in the data active = fluorescence slope change above about 50%); details: MDR1-expressing cells, fluorescent substrate accumulation slope; stronger effect = higher value; concentration not given here
# [6] = compounds altering circadian rhythm period length – cell-based, LOPAC library, luminescence reporter (AID 2774; call rule not given here;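 note: values are relative to mean of DMSO wells on each plate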); details: circadian reporter cells, at 7 µM, actives lie on both sides
# [7] = system: Hepatitis C virus NS3 helicase; experiment: blockers of NS3h binding to ssDNA – biochemical, fluorescence polarization, LOPAC1280 library, primary screen (AID 687035; in the data active = inhibition above about 37%); details: Purified HCV NS3 helicase, Cy5-dT15 ssDNA binding fluorescence polarization; stronger effect = higher value; concentration not given here
# [8] = compounds altering Cy5-DNA-NS3h complex signal – biochemical, LOPAC1280, artefact control for HCV NS3 helicase inhibitor project (AID 687037; call rule not given here); details: Cy5-DNA-NS3h complex fluorescence interference counterscreen
# [9] = signal quenchers or enhancers, Cy5 substrate/SSB – biochemical, NIH Clinical Collection, E. coli SSB, artefact control for HCV NS3 helicase inhibitor project (AID 743268; call rule not given here); details: Cy5-oligo bound E. coli SSB, fluorescence interference
# [10] = system: Hepatitis C virus NS3 helicase; experiment: blockers of NS3h binding to DNA – biochemical, fluorescence polarization, NIH Clinical Collection, primary screen (AID 743270; call rule not given here); details: NS3 helicase binding to Cy5-dT15 DNA, stronger effect = higher value, concentration not given here
# [11] = target: Single-stranded DNA-binding protein (Escherichia coli (strain K12)) (UniProt P0AGE0); experiment: SSB-ssDNA binding inhibitors – biochemical, fluorescence polarization, NIH Clinical Collection, counter-screen for HCV NS3 helicase inhibitor project (AID 743271; in the data active = inhibition above about 28%); details: E. coli SSB-DNA binding, stronger effect = higher value, concentration not given here
# [12] = compounds distorting NS3 helicase fluorescence signal – biochemical, NIH Clinical Collection, artefact control for HCV NS3 helicase inhibitor project (AID 743272; call rule not given here;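 note: HCV NS3 helicase with a Cy5 labelled single stranded DNA probe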); details: fluorescence interference counterscreen, HCV NS3 helicase assay; stronger effect = lower value
# [13] = measured here: relative caspase fold change +Dox/-Dox
# [14] = measured here: total cells with miR-34 induction, stronger effect = lower value
# [15] = measured here: total cells without miR-34 induction
# [16] = stronger effect = lower value, cell number ratio, induced over uninduced
# Sequence of ATP-dependent translocase ABCB1 (Homo sapiens) (P08183 whole entry, looked up): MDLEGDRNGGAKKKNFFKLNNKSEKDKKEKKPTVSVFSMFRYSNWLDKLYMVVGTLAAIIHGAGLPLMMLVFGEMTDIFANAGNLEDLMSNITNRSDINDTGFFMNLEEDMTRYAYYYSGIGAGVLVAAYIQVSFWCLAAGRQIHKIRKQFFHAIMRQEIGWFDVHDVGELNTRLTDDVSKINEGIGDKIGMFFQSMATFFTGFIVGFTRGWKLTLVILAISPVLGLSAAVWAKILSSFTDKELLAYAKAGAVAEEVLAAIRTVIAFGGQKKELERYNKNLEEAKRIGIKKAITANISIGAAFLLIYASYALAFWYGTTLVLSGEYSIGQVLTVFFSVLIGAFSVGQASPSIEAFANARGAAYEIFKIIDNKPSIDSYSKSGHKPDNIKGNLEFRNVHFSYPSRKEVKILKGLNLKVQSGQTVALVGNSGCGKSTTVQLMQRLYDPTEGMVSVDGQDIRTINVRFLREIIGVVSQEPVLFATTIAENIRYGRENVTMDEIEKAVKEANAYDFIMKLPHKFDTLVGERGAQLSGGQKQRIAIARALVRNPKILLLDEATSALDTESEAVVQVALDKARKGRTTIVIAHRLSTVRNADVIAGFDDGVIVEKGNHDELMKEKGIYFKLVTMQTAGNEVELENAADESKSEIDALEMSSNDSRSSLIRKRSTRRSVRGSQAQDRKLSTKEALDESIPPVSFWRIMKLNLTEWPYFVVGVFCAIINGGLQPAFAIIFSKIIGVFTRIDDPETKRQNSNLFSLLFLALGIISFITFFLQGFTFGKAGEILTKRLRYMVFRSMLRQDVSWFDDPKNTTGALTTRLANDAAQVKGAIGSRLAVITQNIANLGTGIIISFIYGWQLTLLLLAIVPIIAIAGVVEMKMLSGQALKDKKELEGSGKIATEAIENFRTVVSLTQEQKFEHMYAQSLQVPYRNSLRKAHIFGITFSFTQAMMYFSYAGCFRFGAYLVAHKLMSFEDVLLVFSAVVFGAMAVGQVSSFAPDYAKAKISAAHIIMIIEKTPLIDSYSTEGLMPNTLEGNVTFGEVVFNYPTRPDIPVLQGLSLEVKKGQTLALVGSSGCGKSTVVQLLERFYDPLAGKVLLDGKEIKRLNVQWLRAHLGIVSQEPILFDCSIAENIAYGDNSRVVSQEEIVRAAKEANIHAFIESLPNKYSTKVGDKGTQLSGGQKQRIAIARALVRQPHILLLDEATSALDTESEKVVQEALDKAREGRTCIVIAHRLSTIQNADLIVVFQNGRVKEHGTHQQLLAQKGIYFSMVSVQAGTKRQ
structure (smiles),measurement,setting,value
C=C(C)CN1CC[C@]23c4c5ccc(O)c4OC2c2[nH]c4ccccc4c2C[C@@]3(O)C1C5 (stereo partly drawn),fold change,[1]; stronger effect = lower value,0.245 (active)
same,fold change,[1]; [13],1.96
same,cell count,[1]; [14],761
same,cell count,[1]; [15],3110
same,z-score,[2],-1.44 (inactive)
CCCCCC=CCC=CCC=CCC=CCCCC(=O)Nc1ccc(O)cc1,fold change,[1]; [16],0.829 (inactive)
same,fold change,[1]; [13],1.13
same,cell count,[1]; [14],7710
same,cell count,[1]; [15],9290
same,z-score,[2],-1.44 (inactive)
CNC1CC(c2ccc(Cl)c(Cl)c2)c2ccccc21 (stereo not drawn),fold change,[1]; [16],0.956 (inactive)
same,fold change,[1]; [13],1.45
same,cell count,[1]; [14],5010
same,cell count,[1]; [15],5240
same,z-score,[2],-1.44 (inactive)
CN1C(CC(O)c2ccccc2)CCCC1CC(O)c1ccccc1 (stereo not drawn),survival,[3],5.42 (inactive)
same,parasite load remaining,[4],93.7% (inactive) and 75.5% (inactive)
same,viability,[4],96.2% and 77.8%
same,fold change,[1]; stronger effect = lower value,0.827 (inactive)
same,fold change,[1]; [13],1.06
same,cell count,[1]; [14],8680
same,cell count,[1]; [15],10500
C/C=C1/C[N+]2(C)CCC34C(=C(C=O)[C@H]1C[C@@H]32)Nc1ccccc14 (stereo partly drawn),fluorescence slope change,[5],21.2% (inactive)
same,survival,[3],3.83 (inactive)
same,parasite load remaining,[4],95% (inactive)
same,viability,[4],101%
same,fold change,[1]; stronger effect = lower value,0.931 (inactive)
same,fold change,[1]; [13],1.21
same,cell count,[1]; [14],8700
same,cell count,[1]; [15],9340
CN1CC[C@@]23CCCCC2C1Cc1ccc(O)cc13 (stereo partly drawn),fold change,[1]; stronger effect = lower value,0.886 (inactive)
same,fold change,[1]; [13],1.9
same,cell count,[1]; [14],9070
same,cell count,[1]; [15],10200
same,z-score,[2],0.545 (inactive)
CC(C)(O)[C@@H]1[C@H]2OC(=O)[C@@H]1[C@]1(O)C[C@H]3O[C@]34C(=O)O[C@H]2[C@]14C (tested in a mixture with another compound),period change,[6],-0.105 h (inactive)
same,parasite load remaining,[4],96.3% (inactive)
same,viability,[4],67.1%
same,inhibition,[7],-5% (inactive)
same,fluorescence ratio (interference),[8],1 (inactive)
same,fluorescence ratio,[9],1 (inactive)
same,inhibition,[10],0.4% (inactive)
same,inhibition,[11],-0.1% (inactive)
same,fluorescence ratio,[12],0.9 (inactive)
same,fold change,[1]; stronger effect = lower value,1.06 (inactive)
same,fold change,[1]; [13],1.05
same,cell count,[1]; [14],11200
same,cell count,[1]; [15],10500
same,z-score,[2],0.54 (inactive)
C[C@]12CCC3C4CCC(=O)C=C4CCC3C1CCC2O (stereo partly drawn),fold change,[1]; stronger effect = lower value,0.894 (inactive)
same,fold change,[1]; [13],1.48
same,cell count,[1]; [14],7980
same,cell count,[1]; [15],8920
same,z-score,[2],-0.31 (inactive)
CCCCCCCCCCCCCCCCOC[C@H](COP(=O)([O-])OCC[N+](C)(C)C)OC(C)=O,survival,[3],57.8 (inactive)
same,fold change,[1]; stronger effect = lower value,0.933 (inactive) and 0.881 (inactive)
same,fold change,[1]; [13],1.16 and 1.84
same,cell count,[1]; [14],5630 and 5430
same,cell count,[1]; [15],6040 and 6160
COc1ccc2[nH]c3c(c2c1)CCN=C3C,fluorescence slope change,[5],83.4% (active)
same,survival,[3],10.2 (inactive)
same,parasite load remaining,[4],105% (inactive) and 62.3% (inactive)
same,viability,[4],98.5% and 75.1%
same,fold change,[1]; stronger effect = lower value,0.83 (inactive)
same,fold change,[1]; [13],1.33
same,cell count,[1]; [14],7960
same,cell count,[1]; [15],9590
C[C@]12CC(=CO)C(=O)CC1CCC1C2CC[C@@]2(C)C1CC[C@]2(C)O (stereo partly drawn),fold change,[1]; stronger effect = lower value,0.96 (inactive)
same,fold change,[1]; [13],2.87
same,cell count,[1]; [14],9400
same,cell count,[1]; [15],9790
same,z-score,[2],-1.14 (inactive)
O=C1C=C2C=C[C@@H]3CC2(O1)[C@H]1CCCCN31,fluorescence slope change,[5],28.7% (inactive)
same,survival,[3],2.33 (inactive)
same,parasite load remaining,[4],0.53% (active)
same,viability,[4],98.2%
same,fold change,[1]; stronger effect = lower value,0.999 (inactive)
same,fold change,[1]; [13],0.949
same,cell count,[1]; [14],2810
same,cell count,[1]; [15],2810
CC(C)CC(NP(=O)(O)O[C@@H]1O[C@@H](C)[C@H](O)[C@@H](O)[C@H]1O)C(=O)NC(Cc1c[nH]c2ccccc12)C(=O)O (stereo partly drawn),period change,[6],0.015 h (inactive)
same,inhibition,[7],-2% (inactive)
same,fluorescence ratio (interference),[8],1 (inactive)
same,fold change,[1]; stronger effect = lower value,0.965 (inactive)
same,fold change,[1]; [13],0.942
same,cell count,[1]; [14],10500
same,cell count,[1]; [15],10900
same,z-score,[2],0.455 (inactive)
CCN1C[C@@]2(COC)C3[C@@H](OC)[C@H]4[C@@H]1[C@@]3(C1C[C@@]3(O)[C@H](OC(=O)c5ccccc5)C1[C@]4(OC(C)=O)[C@@H](O)[C@H]3OC)[C@@H](OC)C[C@H]2O (stereo partly drawn),survival,[3],3.83 (inactive)
same,parasite load remaining,[4],56% (inactive) and 73.1% (inactive)
same,viability,[4],104% and 80.1%
same,fold change,[1]; stronger effect = lower value,0.874 (inactive)
same,fold change,[1]; [13],1.14
same,cell count,[1]; [14],8650
same,cell count,[1]; [15],9900
CC(C)(O)C1C2OC(=O)C1[C@]1(O)CC3O[C@]34C(=O)OC2[C@]14C (stereo partly drawn) (tested in a mixture with another compound),fold change,[1]; stronger effect = lower value,0.954 (inactive)
same,fold change,[1]; [13],1.55
same,cell count,[1]; [14],9380
same,cell count,[1]; [15],9830
same,z-score,[2],0.86 (inactive)
CNCC(O)c1ccc(O)c(OC)c1 (stereo not drawn),fluorescence slope change,[5],189% (active)
same,survival,[3],30.2 (inactive)
same,parasite load remaining,[4],40.2% (inactive) and 98.3% (inactive)
same,viability,[4],47.9% and 90.3%
same,fold change,[1]; [16],0.905 (inactive)
same,fold change,[1]; [13],1.46
same,cell count,[1]; [14],8830
same,cell count,[1]; [15],9760
CCCCCCCCCCCCCCCC(=O)OC[C@H](COP(=O)([O-])OCC[N+](C)(C)C)OC(C)=O,survival,[3],57 (inactive)
same,fold change,[1]; stronger effect = lower value,0.988 (inactive)
same,fold change,[1]; [13],1.32
same,cell count,[1]; [14],5610
same,cell count,[1]; [15],5670
CCCCCCCCCCCCCCCCOC[C@@H](O)COP(=O)([O-])OCC[N+](C)(C)C,survival,[3],114 (inactive)
same,fold change,[1]; stronger effect = lower value,0.982 (inactive) and 0.938 (inactive)
same,fold change,[1]; [13],1.56 and 0.831
same,cell count,[1]; [14],5950 and 5610
same,cell count,[1]; [15],6060 and 5980
CN1CC[C@]2(c3cccc(O)c3)Cc3nc4ccccc4cc3CC2C1 (stereo partly drawn),fold change,[1]; [16],0.813 (inactive)
same,fold change,[1]; [13],1.31
same,cell count,[1]; [14],7470
same,cell count,[1]; [15],9190
same,z-score,[2],-0.555 (inactive)
